Drawing on PubChem BioAssay (NCATS), this text covers Potency and outcome for five molecules.

In experiment [1] the test system is Zika virus NS2B-NS3 protease (linked construct). Description: Primary screen NINDS Rhodamine qHTS for Zika virus inhibitors (AID 1347160). Further: nearly all actives have a fitted effect of over 55% in size. Further: potency means the concentration at half of the fitted maximal effect. In outline:
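Purified linked NS2B-NS3 protease (NS2B hydrophilic domain joined to NS3 protease by flexible linker), 25 nM in 10 mM Tris-HCl pH 8.0, 0.01% Tween 20. Compounds titrated, 15 min preincubation at room temperature; 1.5 microM Rhodamine110 substrate, FITC fluorescence change over 15 min.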
(In qHTS, concentration-response curves come from the screen itself.)

Experiment [2] is described as follows: OV-KATE Cancer Cell Toxicity qHTS against the NCATS CANVASS Library (AID 1347345). In outline:
(§1)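 Following a 4 h pre-incubation of 1000 seeded cells, compounds were pinned in an 11-pnt dilution series and left for 72 h; viability then came from CellTiter-Glo.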

The nature of experiment [3]: HPAF-II Cancer Cell Toxicity qHTS against the NCATS CANVASS Library (AID 1347346). Further: series mostly up to about 38 µM; nearly all actives have a fitted effect of over 55% in size. The gist of the method: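 Cytotoxicity in HPAF-II pancreatic cancer cells: 72 h treatment across 11 concentrations, ATP-based CellTiter-Glo luminescence endpoint.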
Experiment [4] is described as follows: UWB1.289 Cancer Cell Toxicity qHTS against the NCATS CANVASS Library (AID 1347347). Further: nearly all actives have a fitted effect of over 60% in size. Further: potency means the concentration at half of the fitted maximal effect. The gist of the method: as §1
Experiment [5] is described as follows: Panc-1005 Cancer Cell Toxicity qHTS against the NCATS CANVASS Library (AID 1347349). Further: series mostly up to about 38 µM; nearly all actives have a fitted effect of over 60% in size. In outline: as §1
Experiment [6] can be described thus: HPAF-II 24hr Apoptosis Induction qHTS against the NCATS CANVASS Library (AID 1347356). In outline: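 Apoptosis induction in HPAF-II pancreatic cancer cells is measured as caspase-3/7 luminescence after a 24-hour exposure to compounds.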
The nature of experiment [7]: HPAF-II 12hr Apoptosis Induction qHTS against the NCATS CANVASS Library (AID 1347358). The gist of the method:
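Apoptosis in HPAF-II pancreatic cancer cells is scored as caspase 3/7 luminescence following a 12-hour exposure to an 11-point compound series.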

Experiment [8] is described as follows: HEK293 24hr Apoptosis Induction qHTS against the NCATS CANVASS Library (AID 1347359). In outline:
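Caspase-3/7 activation measured as luminescence from the DEVD-based Caspase-Glo reagent, 15 min at room temperature, following 24-hour compound treatment of HEK293 cells.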

Experiment [9] can be described thus: HPAF-II 18hr Apoptosis Induction qHTS against the NCATS CANVASS Library (AID 1347360). The gist of the method: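 Caspase-3/7 activation was measured with luminescent Caspase-Glo 3/7 reagent (15 min, RT) in HPAF-II cancer cells (500 cells/well). Before detection, cells had been treated for 18 h at 37 C with compounds (11 points).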
Experiment [10] is described as follows: HEK293 12hr Apoptosis Induction qHTS against the NCATS CANVASS Library (AID 1347361). In outline:
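HEK293 cells (500/well, DMEM + 10% FBS) were exposed to natural products across an 11-point series for 12 hours at 37 degrees C. Caspase-3/7 activity was then measured with DEVD luciferase luminescence after 15 min at room temperature.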

The subject of experiment [11] is NAD(P)H diaphorase (Clostridium kluyveri). Description: Diaphorse counterscreen qHTS: Assay Interference Panel against the NCATS CANVASS Library (AID 1347362). In outline: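 Counterscreen for coupling-enzyme interference: resorufin fluorescence from resazurin/NADH turnover, read after 5 min at room temperature. Compounds were tested over an 11-point series after 15 min dark preincubation with diaphorase in PBS-Tween.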
On the technique in general: A counterscreen serves to expose hits that act by an unwanted route or on another target.

The target in experiment [12] is Luciferin 4-monooxygenase (Photinus pyralis) (UniProt P08659). Briefly: Firefly luciferase counterscreen qHTS: Assay Interference Panel against the NCATS CANVASS Library (AID 1347363). Further: series mostly up to about 57 µM. The gist of the method:
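Luminescence inhibition readout: compounds (11-point qHTS) sat 15 min at room temperature with substrate mix (0.013 mM luciferin and ATP), then firefly luciferase was added and signal read 5 min later.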

Experiment [13] in a line: qHTS for ATAD5 Agonist screened against the NCATS CANVASS Library (AID 1347367).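 Further: luciferase reporter driven by ATAD5 which rises upon DNA damage.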 In outline:
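Genotoxicity via ATAD5-luciferase luminescence after 16 h compound exposure (11-point series) at 37C in HEK293T-ATAD5 cells. CellTiter-Fluor viability read precedes the luminescence read; MMS serves as positive control.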

Experiment [14] in a line: qHTS for ATAD5 Antagonist screened against the NCATS CANVASS Library (AID 1347370).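 Further: HEK293T cells carrying an ATAD5 luciferase reporter co-treated with 10 µM 5-fluorouridine; series mostly up to about 46 µM; nearly all actives have a fitted effect of over 65% in size.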 The gist of the method:
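HEK293T cells with a stably integrated ATAD5-controlled luciferase reporter were exposed to compounds (11-pt) alongside 10 uM 5-fluorouridine as ATAD5 stabilizer for 16hr at 37C. Viability was read by CellTiter-Fluor fluorescence, then ATAD5 by luminescence.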

Experiment [15] is described as follows: J3T Cancer Cell Toxicity qHTS against the NCATS CANVASS Library (AID 1347371). The gist of the method:
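Viability of the J3T glioma line from dog is scored by ATP luminescence after a 72 hr incubation with natural products.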

Experiment [16] is described as follows: qHTS for Hypoxia signaling pathway (HIF-1) agonists against the NCATS CANVASS Library (AID 1347375). The gist of the method:
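Inducers of HIF-1 signaling were detected in ME-180 cells bearing an HRE-driven beta-lactamase reporter after 17 h compound exposure. Activity came from CCF4-AM FRET emission ratio (460/530 nm) in qHTS format.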

The nature of experiment [17]: 10-beta competent E. coli microbial cell viability qHTS against the NCATS CANVASS Library (AID 1347376). Further: series mostly up to about 46 µM. The gist of the method: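 Cytotoxicity toward competent E. coli is scored from cellular ATP content via BacTiter-Glo luminescence following overnight compound exposure at 37C, 5% CO2.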
The nature of experiment [18]: qHTS for Inflammasome Signaling Inhibitors: IL-1-beta AlphaLISA screen against the NCATS CANVASS Library (AID 1347379).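 Further: human THP-1 cells primed with LPS then triggered with ATP.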 In outline: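 Human THP-1 cells were pretreated 1 hr at 37 °C with compounds (up to 57.5 uM final), then stimulated with LPS (250 ng/mL final) and ATP (1.25 mM final). Secreted IL-1B was read by AlphaLISA after 16 hr.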
Experiment [19] is described as follows: Inflammasome Signaling qHTS Counterscreen: IL-1-beta AlphaLISA counterscreen against the NCATS CANVASS Library (AID 1347381).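 Further: cell-free check with purified IL-1β in medium and no THP-1 cells; series mostly up to about 57 µM.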 The gist of the method:
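To flag interference with the AlphaLISA read-out, a known amount of purified IL-1-beta (4 pg) replaced cell supernatant. Detection used anti-IL-1-beta acceptor beads, biotinylated antibody and streptavidin donor beads at room temperature.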

Experiment [20] addresses Nuclear receptor subfamily 1 group I member 3 (Homo sapiens) (UniProt Q14994). Description: qHTS for Constitutive Androstane Receptor (CAR) Agonist screened against the NCATS CANVASS Library (AID 1347373).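 Further: every well also contained 1.5 µM PK11195 alongside the test compound.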 In outline: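 CAR agonism is scored as CYP2B6-promoter luciferase induction in a double-stable transfected HepG2 line, where 1.5uM PK11195 is included in each well. Compounds were tested over a 24hr exposure.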

Records with an inconclusive call do not appear. Calls of active or inactive are those of the source. The call rests on the fitted dose curve; in most records, active means well fitted curve in the direction sought with a large enough effect; inconclusive means small, poorly fitted or top-dose-only effect, or another doubt; inactive means no such curve, though single readings can be large; an effect the other way counts as inactive or inconclusive. Numbered stars: 1 amine (or outer) side, 2 acyl side, 3 side chain; on linkers, the order of the positions; unused ones are H or OH. Square brackets hold non-standard residues; d marks the D form. Peptide text beside a SMILES is read from it. X1 = CCCCCCCCCC(=O)[C@H](C(=O)[*:2])[C@@H]1CNC(=O)[C@@H](N[*:1])CS1

Nuclear receptor subfamily 1 group I member 3 (Homo sapiens), sequence (Q14994 whole entry, looked up): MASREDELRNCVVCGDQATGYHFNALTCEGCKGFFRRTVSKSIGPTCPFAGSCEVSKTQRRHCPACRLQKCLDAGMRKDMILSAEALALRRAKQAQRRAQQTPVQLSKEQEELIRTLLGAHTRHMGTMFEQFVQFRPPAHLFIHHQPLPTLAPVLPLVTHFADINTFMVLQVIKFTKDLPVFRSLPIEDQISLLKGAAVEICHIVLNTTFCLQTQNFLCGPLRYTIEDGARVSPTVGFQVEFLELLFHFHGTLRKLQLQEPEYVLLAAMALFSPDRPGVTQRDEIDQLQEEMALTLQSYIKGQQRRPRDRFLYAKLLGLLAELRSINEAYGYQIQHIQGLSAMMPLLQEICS
Luciferin 4-monooxygenase (Photinus pyralis), sequence (P08659 whole entry, looked up): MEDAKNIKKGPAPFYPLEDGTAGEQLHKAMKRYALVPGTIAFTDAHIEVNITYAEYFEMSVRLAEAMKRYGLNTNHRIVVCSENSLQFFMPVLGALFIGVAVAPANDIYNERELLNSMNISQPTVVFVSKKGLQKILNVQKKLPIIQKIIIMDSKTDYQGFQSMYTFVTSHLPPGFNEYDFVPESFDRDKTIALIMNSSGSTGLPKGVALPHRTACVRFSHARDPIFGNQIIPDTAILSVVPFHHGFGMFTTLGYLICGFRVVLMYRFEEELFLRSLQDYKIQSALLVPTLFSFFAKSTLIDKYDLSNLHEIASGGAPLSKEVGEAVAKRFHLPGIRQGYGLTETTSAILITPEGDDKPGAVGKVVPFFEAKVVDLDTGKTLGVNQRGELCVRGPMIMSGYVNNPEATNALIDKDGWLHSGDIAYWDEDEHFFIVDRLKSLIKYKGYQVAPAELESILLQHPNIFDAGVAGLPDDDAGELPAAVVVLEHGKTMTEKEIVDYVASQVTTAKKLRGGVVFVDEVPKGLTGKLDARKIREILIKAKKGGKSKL

As to `C[C@@H]1C(=O)[C@]23CC[C@H]1C[C@]21O[C@H]2C(C)(C)C=CC(=O)[C@@]23COC1=O`, the Potency in experiment [1] was 62.1 µM (active). The Potency entry in experiment [2], in experiment [3], in experiment [4], in experiment [5], in [7] and in experiment [8] was “inactive” each time. Besides, the Potency entry in experiment [9], in [10], in [11], in experiment [12], in experiment [13] and in experiment [14] was “inactive” in each case. Besides, the Potency result in experiment [15], in experiment [16] and in experiment [18] was “inactive” in each case. The molecule was classed as inactive in experiment [6], in [17] and in [19].
In the case of `Oc1ccc(/C=C2/c3cc(O)cc(O)c3C(c3ccc(O)cc3)[C@H]2c2cc(O)cc(O)c2)cc1` (stereo partly specified), the Potency in experiment [1] was 27.7 µM (active); in experiment [4] it was 3.75 µM (active). The Potency entry in experiment [2], in [3], in [7], in experiment [8], in experiment [9] and in experiment [10] was “inactive” throughout. The Potency entry in experiment [11], in [12], in [13], in [14], in [15] and in experiment [16] was “inactive” throughout. In addition, in [18], the Potency result is “inactive”. Further, the call in [6], in experiment [20], in experiment [17] and in [19] was inactive.
Regarding `CCCCCCCCCC(=O)[C@@H]1C(=O)N[C@@H](CC(C)C)C(=O)N[C@H](C)C(=O)N2CCC[C@H]2C(=O)N[C@@H](C(C)C)C(=O)N[C@H]2CS[C@H]1CNC2=O` (cyclo(L[dA]PV[X1])), the Potency in [1] was 4.4 µM (active). Further, the Potency entry in experiment [2], in experiment [3], in [4], in experiment [5], in [7] and in experiment [8] was “inactive” throughout. For the same molecule, the Potency entry in experiment [9], in experiment [10], in experiment [12], in experiment [13], in experiment [14] and in experiment [15] was “inactive” throughout. Also, the Potency entry in experiment [16] and in [18] was “inactive” in each case. Also, the outcome in [6], in experiment [20], in experiment [17] and in experiment [19] was inactive.
Turning to `O=C(O)[C@@]12CO[C@@]3(O)C4CCN(CC[C@H]31)[C@H]4c1c2[nH]c2ccccc12`, the Potency result in experiment [1], in experiment [2], in [3], in [4], in experiment [5] and in [7] was “inactive” throughout. Also, the Potency entry in experiment [8], in experiment [9], in experiment [10], in [11], in experiment [12] and in experiment [13] was “inactive” throughout. Further, the Potency result in experiment [14], in [15], in experiment [16] and in experiment [18] was “inactive” in each case. Further, the molecule was classed as inactive in [6], in experiment [20], in [17] and in experiment [19].
With `C=C[C@]1(C)CC[C@@H]([C@H](C)C(=O)OCC)O1`, the Potency in [1] was 27.2 µM (active). The Potency entry in experiment [2], in [3], in [4], in experiment [5], in [7] and in experiment [8] was “inactive” each time. Further, the Potency result in experiment [9], in experiment [10], in experiment [11], in experiment [13], in experiment [14] and in experiment [15] was “inactive” throughout. Besides, the Potency result in experiment [16] and in [18] was “inactive” in each case. In addition, the call in experiment [6], in experiment [20], in experiment [17] and in experiment [19] was inactive.
